# Measured values: PubChem BioAssay (NCI)
# The panel holds about 79,000 compounds, 15% with a hit somewhere; the sample as a whole holds those more often. Unmarked numbers belong to inactive results. Activity calls are given as the source filed them. Cut-off read from the data, not from the text of the source: active = growth inhibition above about 70%; inactive = the rest.
# Legend:
# [1] = NCI Yeast Anticancer Drug Screen. Data for the wt1 strain (AID 149);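 note: 0% = growth of vehicle-treated wt1 cultures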; conditions: S. cerevisiae wt1 strain (SPY 50644) growth inhibition, hits give high values
# Method in brief: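 The wt1 strain was treated with compounds, and growth was compared with vehicle-treated cultures to give inhibition.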
# [2] = NCI Yeast Anticancer Drug Screen. Data for the rad50EPP+ strain (AID 151);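 note: 0% = growth of vehicle-treated control cultures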; conditions: S. cerevisiae rad50 mutant strain, hits give high values
# Method in brief: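 One strain with a rad50 alteration (rad50EPP+) was compound-treated, its growth then compared to that of vehicle controls.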
# [3] = NCI Yeast Anticancer Drug Screen. Data for the mgt1 strain (AID 153); conditions: S. cerevisiae mgt1 mutant growth inhibition, hits give high values
# Method in brief: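 After exposure of the mgt1 yeast mutant to compound, growth was measured and reported as inhibition compared with vehicle controls.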
# [4] = NCI Yeast Anticancer Drug Screen. Data for the rad50 strain (AID 155);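 note: 0% = growth of vehicle-only cultures of the same strain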; conditions: S. cerevisiae rad50 strain growth inhibition, hits give high values
# Method in brief: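 Cells are treated with compound, grown, and their growth is then scored against vehicle-only cultures of the same repair-deficient yeast strain.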
# [5] = NCI Yeast Anticancer Drug Screen. Data for the mec2-1 strain (AID 157); conditions: S. cerevisiae mec2-1 strain, hits give high values
# Method in brief: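 Test agents were screened against the mec2-1 yeast strain, with defined DNA repair or cell cycle alteration. Growth was scored as inhibition against vehicle-only controls.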
# [6] = NCI Yeast Anticancer Drug Screen. Data for the rad14 strain (AID 159);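 note: 0% = growth of vehicle-treated control cultures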; conditions: S. cerevisiae rad14 strain growth inhibition, hits give high values
# Method in brief: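 Readout: yeast growth inhibition, referenced to vehicle-only cultures. Strain bears a defined alteration in DNA damage repair.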
# [7] = NCI Yeast Anticancer Drug Screen. Data for the sgs1 mgt1 strain (AID 161);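 note: 0% = growth of cultures given vehicle only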; conditions: S. cerevisiae sgs1 mgt1 strain, hits give high values
# Method in brief: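 Read-out: growth inhibition vs vehicle controls. Cells: mutant yeast strain deficient in DNA damage repair.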
# [8] = NCI Yeast Anticancer Drug Screen. Data for the CLN2oe strain (AID 163);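 note: 0% = growth of vehicle-only control cultures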; conditions: S. cerevisiae CLN2oe strain, hits give high values
# Method in brief: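 Here, growth inhibition in a cell-cycle-altered yeast strain after compound exposure was quantified against vehicle control growth.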
# [9] = NCI Yeast Anticancer Drug Screen. Data for the cln2 rad14 strain (AID 165);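 note: 0% = growth equal to vehicle treated cultures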; conditions: S. cerevisiae cln2 rad14 strain, hits give high values
# Method in brief: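 Growth of compound-exposed yeast (cln2 rad14 genotype) measured and expressed as inhibition relative to vehicle.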
# [10] = NCI Yeast Anticancer Drug Screen. Data for the bub3 strain (AID 167); conditions: S. cerevisiae bub3 mutant strain, hits give high values
# Method in brief: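 Part of a panel of yeast mutants defective in DNA damage repair or cell cycle regulation. Each strain is grown with compound, and inhibition is calculated relative to solvent-treated cultures.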
# [11] = NCI Yeast Anticancer Drug Screen. Data for the wt2 strain (AID 169);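 note: 0% = growth of vehicle-treated yeast cultures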; conditions: S. cerevisiae wt2 strain growth inhibition, hits give high values
# Method in brief: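 Genetically defined yeast strains from a DNA-repair/cell-cycle panel were used. Compound-exposed yeast growth was measured, and the inhibition was calculated relative to vehicle treatment.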
# [12] = NCI Yeast Anticancer Drug Screen. Data for the mlh1 strain (AID 171);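 note: 0% = growth of vehicle-treated control cultures of the same strain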; conditions: S. cerevisiae mlh1 strain growth inhibition, hits give high values
# Method in brief: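 Here the genetically defined yeast mutant is grown with each compound, and the extent to which its growth falls below that of vehicle-exposed cells is reported.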
# [13] = NCI Yeast Anticancer Drug Screen. Data for the sgs1 strain (AID 173);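 note: 0% = growth of vehicle-only control cultures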; conditions: S. cerevisiae sgs1 mutant, hits give high values
# Method in brief: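 Relative growth inhibition, referenced to vehicle, was determined in a yeast strain with a defined alteration affecting DNA damage repair or cell cycle control after compound exposure.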
# [14] = NCI Yeast Anticancer Drug Screen. Data for the mlh1 rad18 strain (AID 175); conditions: S. cerevisiae mlh1 rad18 strain growth inhibition, hits give high values
# Method in brief: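 In this whole-cell yeast screen, a strain with altered DNA damage repair is challenged with compound, and its growth is measured against matched vehicle-treated controls.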
# [15] = NCI Yeast Anticancer Drug Screen. Data for the rad18 strain (AID 177); conditions: S. cerevisiae rad18 mutant growth inhibition, hits give high values
# Method in brief: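 Screen uses a yeast strain with a defined lesion in DNA damage repair; compound effect is read as loss of growth compared to untreated vehicle cultures.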
# [16] = at 5.0 µM (retest, dose inferred, filed as 0.5)
# [17] = at 50.0 µM (retest, dose inferred, filed as 5.0)
structure (smiles),measurement,setting,value
C=Cc1c(C)c(O)cc2c1-c1ccc(O)c(C)c1CC2,growth inhibition,[1]; at 1.2 µM,-8%
same,growth inhibition,[1]; at 3.7 µM,-4%
same,growth inhibition,[1]; at 11.0 µM,-11%
same,growth inhibition,[1]; at 33.0 µM,98% (active)
same,growth inhibition,[1]; at 100.0 µM,98% (active)
same,growth inhibition,[2]; at 1.2 µM,1%
same,growth inhibition,[2]; at 3.7 µM,24%
same,growth inhibition,[2]; at 11.0 µM,16%
same,growth inhibition,[2]; at 33.0 µM,40%
same,growth inhibition,[2]; at 100.0 µM,98% (active)
same,growth inhibition,[3]; at 1.2 µM,-18%
same,growth inhibition,[3]; at 3.7 µM,-1%
same,growth inhibition,[3]; at 11.0 µM,-3%
same,growth inhibition,[3]; at 33.0 µM,98% (active)
same,growth inhibition,[3]; at 100.0 µM,99% (active)
same,growth inhibition,[4]; at 1.2 µM,-20%
same,growth inhibition,[4]; at 3.7 µM,-3%
same,growth inhibition,[4]; [16],46%
same,growth inhibition,[4]; at 11.0 µM,12%
same,growth inhibition,[4]; at 33.0 µM,97% (active)
same,growth inhibition,[4]; [17],75% (active)
same,growth inhibition,[4]; at 50.0 µM,-24.6%
same,growth inhibition,[4]; at 100.0 µM,99% (active)
same,growth inhibition,[5]; at 1.2 µM,-19%
same,growth inhibition,[5]; at 3.7 µM,-8%
same,growth inhibition,[5]; [16],22%
same,growth inhibition,[5]; at 11.0 µM,-7%
same,growth inhibition,[5]; at 33.0 µM,98% (active)
same,growth inhibition,[5]; [17],97% (active)
same,growth inhibition,[5]; at 50.0 µM,-52.2%
same,growth inhibition,[5]; at 100.0 µM,98% (active)
same,growth inhibition,[6]; at 1.2 µM,-21%
same,growth inhibition,[6]; at 3.7 µM,-21%
same,growth inhibition,[6]; at 11.0 µM,-19%
same,growth inhibition,[6]; at 33.0 µM,97% (active)
same,growth inhibition,[6]; at 100.0 µM,98% (active)
same,growth inhibition,[7]; [16],55%
same,growth inhibition,[7]; [17],93% (active)
same,growth inhibition,[7]; at 50.0 µM,-18.5%
same,growth inhibition,[8]; at 1.2 µM,10%
same,growth inhibition,[8]; at 3.7 µM,5%
same,growth inhibition,[8]; at 11.0 µM,26%
same,growth inhibition,[8]; at 33.0 µM,98% (active)
same,growth inhibition,[8]; at 100.0 µM,99% (active)
same,growth inhibition,[9]; [16],12%
same,growth inhibition,[9]; [17],59%
same,growth inhibition,[9]; at 50.0 µM,10.6%
same,growth inhibition,[10]; at 1.2 µM,-9%
same,growth inhibition,[10]; at 3.7 µM,-11%
same,growth inhibition,[10]; [16],28%
same,growth inhibition,[10]; at 11.0 µM,5%
same,growth inhibition,[10]; at 33.0 µM,98% (active)
same,growth inhibition,[10]; [17],97% (active)
same,growth inhibition,[10]; at 50.0 µM,-43.2%
same,growth inhibition,[10]; at 100.0 µM,99% (active)
same,growth inhibition,[11]; at 1.2 µM,-63%
same,growth inhibition,[11]; at 3.7 µM,-43%
same,growth inhibition,[11]; at 11.0 µM,37%
same,growth inhibition,[11]; at 33.0 µM,46%
same,growth inhibition,[11]; at 100.0 µM,88% (active)
same,growth inhibition,[12]; at 1.2 µM,12%
same,growth inhibition,[12]; at 3.7 µM,-8%
same,growth inhibition,[12]; at 11.0 µM,3%
same,growth inhibition,[12]; at 33.0 µM,98% (active)
same,growth inhibition,[12]; at 100.0 µM,99% (active)
same,growth inhibition,[13]; at 1.2 µM,-7%
same,growth inhibition,[13]; at 3.7 µM,16%
same,growth inhibition,[13]; at 11.0 µM,36%
same,growth inhibition,[13]; at 33.0 µM,98% (active)
same,growth inhibition,[13]; at 100.0 µM,99% (active)
same,growth inhibition,[14]; [16],69%
same,growth inhibition,[14]; [17],87% (active)
same,growth inhibition,[14]; at 50.0 µM,89.3% (active)
same,growth inhibition,[15]; at 1.2 µM,-25%
same,growth inhibition,[15]; at 3.7 µM,-7%
same,growth inhibition,[15]; at 11.0 µM,4%
same,growth inhibition,[15]; at 33.0 µM,98% (active)
same,growth inhibition,[15]; at 100.0 µM,99% (active)
c1ccc2cc(OCC3CO3)c(OCC3CO3)cc2c1 (stereo unspecified),growth inhibition,[1]; at 1.2 µM,-21%
same,growth inhibition,[1]; at 3.7 µM,-21%
same,growth inhibition,[1]; at 11.0 µM,-24%
same,growth inhibition,[1]; at 33.0 µM,-16%
same,growth inhibition,[1]; at 100.0 µM,-2%
same,growth inhibition,[2]; at 1.2 µM,-21%
same,growth inhibition,[2]; at 3.7 µM,-4%
same,growth inhibition,[2]; at 11.0 µM,22%
same,growth inhibition,[2]; at 33.0 µM,59%
same,growth inhibition,[2]; at 100.0 µM,81% (active)
same,growth inhibition,[3]; at 1.2 µM,-43%
same,growth inhibition,[3]; at 3.7 µM,-25%
same,growth inhibition,[3]; at 11.0 µM,-4%
same,growth inhibition,[3]; at 33.0 µM,-21%
same,growth inhibition,[3]; at 100.0 µM,11%
same,growth inhibition,[4]; at 1.2 µM,-26%
same,growth inhibition,[4]; at 3.7 µM,-21%
same,growth inhibition,[4]; [16],56%
same,growth inhibition,[4]; at 11.0 µM,3%
same,growth inhibition,[4]; at 33.0 µM,59%
same,growth inhibition,[4]; [17],91% (active)
same,growth inhibition,[4]; at 50.0 µM,57.1%
same,growth inhibition,[4]; at 100.0 µM,83% (active)
same,growth inhibition,[5]; at 1.2 µM,-29%
same,growth inhibition,[5]; at 3.7 µM,-18%
same,growth inhibition,[5]; [16],27%
same,growth inhibition,[5]; at 11.0 µM,-29%
same,growth inhibition,[5]; at 33.0 µM,1%
same,growth inhibition,[5]; [17],67%
same,growth inhibition,[5]; at 50.0 µM,58.8%
same,growth inhibition,[5]; at 100.0 µM,64%
same,growth inhibition,[6]; at 1.2 µM,-21%
same,growth inhibition,[6]; at 3.7 µM,-8%
same,growth inhibition,[6]; at 11.0 µM,1%
same,growth inhibition,[6]; at 33.0 µM,35%
same,growth inhibition,[6]; at 100.0 µM,82% (active)
same,growth inhibition,[7]; [16],76% (active)
same,growth inhibition,[7]; [17],93% (active)
same,growth inhibition,[7]; at 50.0 µM,76.8% (active)
same,growth inhibition,[8]; at 1.2 µM,-10%
same,growth inhibition,[8]; at 3.7 µM,-2%
same,growth inhibition,[8]; at 11.0 µM,-11%
same,growth inhibition,[8]; at 33.0 µM,-6%
same,growth inhibition,[8]; at 100.0 µM,35%
same,growth inhibition,[9]; [16],14%
same,growth inhibition,[9]; [17],63%
same,growth inhibition,[9]; at 50.0 µM,60.7%
same,growth inhibition,[10]; at 1.2 µM,-22%
same,growth inhibition,[10]; at 3.7 µM,-26%
same,growth inhibition,[10]; [16],19%
same,growth inhibition,[10]; at 11.0 µM,-24%
same,growth inhibition,[10]; at 33.0 µM,-22%
same,growth inhibition,[10]; [17],29%
same,growth inhibition,[10]; at 50.0 µM,-7.95%
same,growth inhibition,[10]; at 100.0 µM,0%
same,growth inhibition,[11]; at 1.2 µM,-38%
same,growth inhibition,[11]; at 3.7 µM,-33%
same,growth inhibition,[11]; at 11.0 µM,-37%
same,growth inhibition,[11]; at 33.0 µM,-19%
same,growth inhibition,[11]; at 100.0 µM,0%
same,growth inhibition,[12]; at 1.2 µM,-37%
same,growth inhibition,[12]; at 3.7 µM,-32%
same,growth inhibition,[12]; at 11.0 µM,-33%
same,growth inhibition,[12]; at 33.0 µM,-26%
same,growth inhibition,[12]; at 100.0 µM,14%
same,growth inhibition,[13]; at 1.2 µM,-2%
same,growth inhibition,[13]; at 3.7 µM,37%
same,growth inhibition,[13]; at 11.0 µM,70% (active)
same,growth inhibition,[13]; at 33.0 µM,82% (active)
same,growth inhibition,[13]; at 100.0 µM,84% (active)
same,growth inhibition,[14]; [16],84% (active)
same,growth inhibition,[14]; [17],96% (active)
same,growth inhibition,[14]; at 50.0 µM,81.7% (active)
same,growth inhibition,[15]; at 1.2 µM,-8%
same,growth inhibition,[15]; at 3.7 µM,33%
same,growth inhibition,[15]; at 11.0 µM,69%
same,growth inhibition,[15]; at 33.0 µM,86% (active)
same,growth inhibition,[15]; at 100.0 µM,92% (active)
